The term inhibition denotes the relative decrease from the control value, in per cent.

These results are taken from ChEMBL document CHEMBL1961873, “Compounds: GSK PKIS; Assays: Nanosyn kinase panel” (2012).

The structures appear in SMILES notation.

Assay [1] has as its system Epidermal growth factor receptor (Homo sapiens), P00533 [T790M]. As to conditions: at 1 µM.
Assay [2] deals with Epidermal growth factor receptor (Homo sapiens), P00533 [L858R,T790M]. The following applies: at 0.1 µM.
Assay [3] shares this test system. The following applies: at 1 µM.
Assay [4] concerns the target Ephrin type-A receptor 2 (Homo sapiens) (UniProt P29317). As to conditions: at 0.1 µM.
Assay [5] shares this target. The following applies: at 1 µM.
Assay [6] addresses T1, Ephrin type-A receptor 3 (Homo sapiens) (UniProt P29320).
T1 sequence (whole entry): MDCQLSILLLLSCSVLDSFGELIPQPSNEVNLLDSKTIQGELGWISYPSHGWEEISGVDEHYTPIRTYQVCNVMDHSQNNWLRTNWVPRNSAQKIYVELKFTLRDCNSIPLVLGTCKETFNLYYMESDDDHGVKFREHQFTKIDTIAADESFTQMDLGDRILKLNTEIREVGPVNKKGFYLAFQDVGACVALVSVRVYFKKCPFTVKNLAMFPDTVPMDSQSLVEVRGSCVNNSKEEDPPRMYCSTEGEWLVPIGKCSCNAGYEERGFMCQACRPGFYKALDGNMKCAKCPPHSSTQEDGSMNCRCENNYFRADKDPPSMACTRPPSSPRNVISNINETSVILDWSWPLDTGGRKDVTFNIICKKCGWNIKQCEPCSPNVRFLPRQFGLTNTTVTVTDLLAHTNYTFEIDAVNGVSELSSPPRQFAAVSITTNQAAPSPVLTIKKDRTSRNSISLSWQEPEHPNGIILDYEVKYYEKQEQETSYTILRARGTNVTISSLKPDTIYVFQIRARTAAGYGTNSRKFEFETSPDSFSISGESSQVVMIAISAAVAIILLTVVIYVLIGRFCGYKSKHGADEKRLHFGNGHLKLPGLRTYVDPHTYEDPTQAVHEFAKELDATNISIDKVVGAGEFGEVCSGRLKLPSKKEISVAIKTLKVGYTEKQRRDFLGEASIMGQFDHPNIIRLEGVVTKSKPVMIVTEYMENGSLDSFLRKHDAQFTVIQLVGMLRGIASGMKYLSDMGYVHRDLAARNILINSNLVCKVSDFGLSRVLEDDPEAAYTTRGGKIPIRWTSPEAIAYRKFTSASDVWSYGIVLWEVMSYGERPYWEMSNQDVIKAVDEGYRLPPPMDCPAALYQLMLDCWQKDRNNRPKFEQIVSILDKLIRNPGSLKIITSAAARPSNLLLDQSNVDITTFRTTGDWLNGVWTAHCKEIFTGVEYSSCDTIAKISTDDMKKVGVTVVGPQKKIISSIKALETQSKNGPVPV
The following applies: at 0.1 µM.

Assay [7] addresses T1, Ephrin type-A receptor 3 (Homo sapiens). The following applies: at 1 µM.
Assay [8] deals with Ephrin type-A receptor 4 (Homo sapiens) (UniProt P54764). As to conditions: at 0.1 µM.
For assay [9] the target is unchanged. The following applies: at 1 µM.
For assay [10], the target named is T2, Ephrin type-B receptor 2 (Homo sapiens) (UniProt P29323).
T2 sequence (whole entry): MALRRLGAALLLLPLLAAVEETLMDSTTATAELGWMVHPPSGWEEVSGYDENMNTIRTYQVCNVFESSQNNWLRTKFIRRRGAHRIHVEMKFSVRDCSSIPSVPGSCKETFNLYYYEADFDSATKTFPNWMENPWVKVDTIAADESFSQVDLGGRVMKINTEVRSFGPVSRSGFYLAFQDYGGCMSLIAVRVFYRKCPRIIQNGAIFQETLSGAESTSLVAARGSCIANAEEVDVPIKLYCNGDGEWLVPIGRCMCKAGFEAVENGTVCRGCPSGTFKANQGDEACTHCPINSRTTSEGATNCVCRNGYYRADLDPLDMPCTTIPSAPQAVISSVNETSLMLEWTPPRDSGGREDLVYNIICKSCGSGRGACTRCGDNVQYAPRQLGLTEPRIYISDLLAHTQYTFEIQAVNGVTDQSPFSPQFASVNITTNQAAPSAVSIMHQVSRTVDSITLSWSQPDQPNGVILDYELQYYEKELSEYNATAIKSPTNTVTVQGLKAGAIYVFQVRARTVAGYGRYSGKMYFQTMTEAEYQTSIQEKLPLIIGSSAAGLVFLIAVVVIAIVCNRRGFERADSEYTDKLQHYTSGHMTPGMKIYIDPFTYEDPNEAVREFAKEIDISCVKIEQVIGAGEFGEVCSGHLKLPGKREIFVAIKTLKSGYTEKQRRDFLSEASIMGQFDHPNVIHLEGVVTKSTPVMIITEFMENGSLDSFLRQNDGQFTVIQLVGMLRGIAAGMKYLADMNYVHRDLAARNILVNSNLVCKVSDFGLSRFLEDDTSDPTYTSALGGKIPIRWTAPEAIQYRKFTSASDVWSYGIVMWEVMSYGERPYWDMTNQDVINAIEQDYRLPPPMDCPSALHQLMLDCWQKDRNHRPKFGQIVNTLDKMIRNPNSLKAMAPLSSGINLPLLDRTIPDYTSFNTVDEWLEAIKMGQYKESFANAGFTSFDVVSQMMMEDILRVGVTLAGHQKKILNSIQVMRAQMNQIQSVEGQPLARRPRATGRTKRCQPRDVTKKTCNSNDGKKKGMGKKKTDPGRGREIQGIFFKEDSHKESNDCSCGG
The following applies: at 0.1 µM.

Assay [11] addresses T2, Ephrin type-B receptor 2 (Homo sapiens). The following applies: at 1 µM.
The target in assay [12] is T3, Ephrin type-B receptor 3 (Homo sapiens) (UniProt P54753).
T3 sequence (whole entry): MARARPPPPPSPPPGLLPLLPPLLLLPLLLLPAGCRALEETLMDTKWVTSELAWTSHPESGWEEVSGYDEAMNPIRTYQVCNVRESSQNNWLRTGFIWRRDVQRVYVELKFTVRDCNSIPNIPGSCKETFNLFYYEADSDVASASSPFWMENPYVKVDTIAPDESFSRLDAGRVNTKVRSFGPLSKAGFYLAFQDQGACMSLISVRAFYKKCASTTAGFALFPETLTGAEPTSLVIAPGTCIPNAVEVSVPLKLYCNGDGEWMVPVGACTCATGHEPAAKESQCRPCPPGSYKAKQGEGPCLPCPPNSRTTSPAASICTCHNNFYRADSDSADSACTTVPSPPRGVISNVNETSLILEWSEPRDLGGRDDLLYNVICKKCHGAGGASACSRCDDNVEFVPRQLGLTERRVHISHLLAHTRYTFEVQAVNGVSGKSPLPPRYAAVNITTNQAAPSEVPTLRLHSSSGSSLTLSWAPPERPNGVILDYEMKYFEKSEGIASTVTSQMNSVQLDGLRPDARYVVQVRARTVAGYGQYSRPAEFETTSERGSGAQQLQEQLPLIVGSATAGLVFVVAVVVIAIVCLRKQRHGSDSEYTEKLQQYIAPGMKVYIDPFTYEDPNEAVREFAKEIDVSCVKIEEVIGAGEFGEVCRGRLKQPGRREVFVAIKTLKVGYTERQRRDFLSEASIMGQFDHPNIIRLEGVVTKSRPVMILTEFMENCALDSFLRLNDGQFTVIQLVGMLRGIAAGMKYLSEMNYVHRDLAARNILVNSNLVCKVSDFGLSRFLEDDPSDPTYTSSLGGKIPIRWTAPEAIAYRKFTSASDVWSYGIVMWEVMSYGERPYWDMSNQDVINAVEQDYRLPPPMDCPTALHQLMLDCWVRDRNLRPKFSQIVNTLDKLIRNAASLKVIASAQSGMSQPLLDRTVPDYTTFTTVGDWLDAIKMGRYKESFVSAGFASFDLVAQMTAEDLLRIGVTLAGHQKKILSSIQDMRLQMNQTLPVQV
The following applies: at 0.1 µM.

Assay [13] has as its target T3, Ephrin type-B receptor 3 (Homo sapiens). As to conditions: at 1 µM.
The target in assay [14] is T4, Ephrin type-B receptor 4 (Homo sapiens) (UniProt P54760).
T4 sequence (whole entry): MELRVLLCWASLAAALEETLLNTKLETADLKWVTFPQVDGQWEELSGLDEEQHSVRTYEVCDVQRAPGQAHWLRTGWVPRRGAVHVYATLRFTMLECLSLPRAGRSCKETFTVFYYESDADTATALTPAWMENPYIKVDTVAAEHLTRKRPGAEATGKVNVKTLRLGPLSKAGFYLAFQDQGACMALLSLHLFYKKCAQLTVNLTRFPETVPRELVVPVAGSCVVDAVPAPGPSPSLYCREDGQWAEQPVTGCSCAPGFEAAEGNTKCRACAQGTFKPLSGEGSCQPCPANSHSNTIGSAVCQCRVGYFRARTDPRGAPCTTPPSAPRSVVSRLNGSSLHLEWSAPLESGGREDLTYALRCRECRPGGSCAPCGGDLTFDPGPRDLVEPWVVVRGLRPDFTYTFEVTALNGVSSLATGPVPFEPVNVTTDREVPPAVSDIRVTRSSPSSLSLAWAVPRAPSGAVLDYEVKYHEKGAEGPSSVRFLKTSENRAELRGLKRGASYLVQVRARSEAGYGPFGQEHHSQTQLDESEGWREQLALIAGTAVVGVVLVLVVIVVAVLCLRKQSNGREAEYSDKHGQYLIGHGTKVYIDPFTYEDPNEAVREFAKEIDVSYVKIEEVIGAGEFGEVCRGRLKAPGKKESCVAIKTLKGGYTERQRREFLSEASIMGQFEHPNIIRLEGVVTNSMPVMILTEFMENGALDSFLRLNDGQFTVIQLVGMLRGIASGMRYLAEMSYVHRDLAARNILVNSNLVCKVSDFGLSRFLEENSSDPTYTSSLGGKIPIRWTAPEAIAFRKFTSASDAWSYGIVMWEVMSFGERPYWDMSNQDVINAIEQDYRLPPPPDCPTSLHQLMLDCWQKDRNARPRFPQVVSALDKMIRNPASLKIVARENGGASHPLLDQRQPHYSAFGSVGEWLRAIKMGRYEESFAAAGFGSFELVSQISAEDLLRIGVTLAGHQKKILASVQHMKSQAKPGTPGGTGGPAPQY
As to conditions: at 0.1 µM.

The target in assay [15] is T4, Ephrin type-B receptor 4 (Homo sapiens). As to conditions: at 1 µM.
Assay [16] deals with Receptor tyrosine-protein kinase erbB-2 (Homo sapiens) (UniProt P04626). The following applies: at 0.1 µM.
The target is the same in assay [17]. As to conditions: at 1 µM.
In assay [18] the target is Receptor tyrosine-protein kinase erbB-4 (Homo sapiens) (UniProt Q15303). The following applies: at 0.1 µM.
Chain of Receptor tyrosine-protein kinase erbB-4 (Homo sapiens) (Q15303 whole entry): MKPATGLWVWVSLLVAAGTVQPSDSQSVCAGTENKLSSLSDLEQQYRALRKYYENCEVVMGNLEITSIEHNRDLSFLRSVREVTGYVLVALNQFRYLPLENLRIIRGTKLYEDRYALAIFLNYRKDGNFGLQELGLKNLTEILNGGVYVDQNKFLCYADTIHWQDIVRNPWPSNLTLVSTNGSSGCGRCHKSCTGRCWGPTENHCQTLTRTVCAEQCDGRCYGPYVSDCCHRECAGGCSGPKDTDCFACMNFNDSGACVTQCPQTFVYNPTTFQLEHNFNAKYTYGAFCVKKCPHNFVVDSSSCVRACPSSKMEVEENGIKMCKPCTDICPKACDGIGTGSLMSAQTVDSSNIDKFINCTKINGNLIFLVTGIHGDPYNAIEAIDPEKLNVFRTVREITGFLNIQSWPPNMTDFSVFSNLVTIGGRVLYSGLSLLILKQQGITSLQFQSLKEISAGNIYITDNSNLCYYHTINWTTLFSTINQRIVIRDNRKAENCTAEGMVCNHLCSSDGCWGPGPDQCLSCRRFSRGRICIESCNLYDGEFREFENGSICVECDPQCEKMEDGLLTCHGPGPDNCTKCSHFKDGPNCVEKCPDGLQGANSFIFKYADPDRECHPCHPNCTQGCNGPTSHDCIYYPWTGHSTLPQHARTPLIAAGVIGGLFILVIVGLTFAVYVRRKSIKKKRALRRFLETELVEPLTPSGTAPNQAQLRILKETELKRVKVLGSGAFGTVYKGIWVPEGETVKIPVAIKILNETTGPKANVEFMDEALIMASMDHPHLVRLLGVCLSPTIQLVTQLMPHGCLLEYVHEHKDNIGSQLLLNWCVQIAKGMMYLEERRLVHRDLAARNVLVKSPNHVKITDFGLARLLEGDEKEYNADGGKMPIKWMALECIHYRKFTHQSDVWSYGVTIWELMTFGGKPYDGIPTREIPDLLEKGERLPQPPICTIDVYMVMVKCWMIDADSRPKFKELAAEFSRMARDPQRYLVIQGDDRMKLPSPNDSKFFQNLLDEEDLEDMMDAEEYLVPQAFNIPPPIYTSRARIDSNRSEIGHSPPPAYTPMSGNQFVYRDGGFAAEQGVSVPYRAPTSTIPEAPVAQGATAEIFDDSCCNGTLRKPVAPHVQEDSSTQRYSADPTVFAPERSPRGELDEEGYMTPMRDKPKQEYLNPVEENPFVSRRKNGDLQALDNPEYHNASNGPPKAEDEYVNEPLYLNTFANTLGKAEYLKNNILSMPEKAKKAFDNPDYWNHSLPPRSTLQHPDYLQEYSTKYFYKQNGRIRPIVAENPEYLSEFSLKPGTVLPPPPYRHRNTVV
Assay [19] has the same target. As to conditions: at 1 µM.
The target of assay [20] is Tyrosine-protein kinase Fer (Homo sapiens) (UniProt P16591). As to conditions: at 0.1 µM.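 Note: reported figures are averaged percent inhibition of FER.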
Chain of Tyrosine-protein kinase Fer (Homo sapiens) (P16591 whole entry, looked up): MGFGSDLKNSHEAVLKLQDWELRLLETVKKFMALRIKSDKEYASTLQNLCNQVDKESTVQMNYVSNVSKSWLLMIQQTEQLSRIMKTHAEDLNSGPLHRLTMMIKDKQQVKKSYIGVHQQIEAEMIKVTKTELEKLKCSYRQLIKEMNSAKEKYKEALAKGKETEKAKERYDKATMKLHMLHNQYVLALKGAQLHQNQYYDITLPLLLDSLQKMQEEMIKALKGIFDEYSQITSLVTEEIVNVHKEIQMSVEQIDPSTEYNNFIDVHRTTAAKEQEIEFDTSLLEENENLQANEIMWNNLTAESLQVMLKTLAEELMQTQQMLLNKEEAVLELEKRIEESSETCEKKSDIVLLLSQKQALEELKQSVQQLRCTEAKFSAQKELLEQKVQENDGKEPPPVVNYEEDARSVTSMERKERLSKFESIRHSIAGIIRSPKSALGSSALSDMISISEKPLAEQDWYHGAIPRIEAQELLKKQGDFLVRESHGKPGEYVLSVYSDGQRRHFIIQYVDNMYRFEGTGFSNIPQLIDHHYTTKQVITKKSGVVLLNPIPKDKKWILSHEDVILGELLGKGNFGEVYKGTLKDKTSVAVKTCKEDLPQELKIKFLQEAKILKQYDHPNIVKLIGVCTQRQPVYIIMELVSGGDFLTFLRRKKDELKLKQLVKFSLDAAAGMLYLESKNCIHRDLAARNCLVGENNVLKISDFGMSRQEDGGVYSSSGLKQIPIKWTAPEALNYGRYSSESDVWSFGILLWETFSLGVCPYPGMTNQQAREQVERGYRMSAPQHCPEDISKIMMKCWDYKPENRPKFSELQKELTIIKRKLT

Chain of Epidermal growth factor receptor (Homo sapiens), P00533 [L858R,T790M] (P00533 whole entry T790M/L858R, looked up): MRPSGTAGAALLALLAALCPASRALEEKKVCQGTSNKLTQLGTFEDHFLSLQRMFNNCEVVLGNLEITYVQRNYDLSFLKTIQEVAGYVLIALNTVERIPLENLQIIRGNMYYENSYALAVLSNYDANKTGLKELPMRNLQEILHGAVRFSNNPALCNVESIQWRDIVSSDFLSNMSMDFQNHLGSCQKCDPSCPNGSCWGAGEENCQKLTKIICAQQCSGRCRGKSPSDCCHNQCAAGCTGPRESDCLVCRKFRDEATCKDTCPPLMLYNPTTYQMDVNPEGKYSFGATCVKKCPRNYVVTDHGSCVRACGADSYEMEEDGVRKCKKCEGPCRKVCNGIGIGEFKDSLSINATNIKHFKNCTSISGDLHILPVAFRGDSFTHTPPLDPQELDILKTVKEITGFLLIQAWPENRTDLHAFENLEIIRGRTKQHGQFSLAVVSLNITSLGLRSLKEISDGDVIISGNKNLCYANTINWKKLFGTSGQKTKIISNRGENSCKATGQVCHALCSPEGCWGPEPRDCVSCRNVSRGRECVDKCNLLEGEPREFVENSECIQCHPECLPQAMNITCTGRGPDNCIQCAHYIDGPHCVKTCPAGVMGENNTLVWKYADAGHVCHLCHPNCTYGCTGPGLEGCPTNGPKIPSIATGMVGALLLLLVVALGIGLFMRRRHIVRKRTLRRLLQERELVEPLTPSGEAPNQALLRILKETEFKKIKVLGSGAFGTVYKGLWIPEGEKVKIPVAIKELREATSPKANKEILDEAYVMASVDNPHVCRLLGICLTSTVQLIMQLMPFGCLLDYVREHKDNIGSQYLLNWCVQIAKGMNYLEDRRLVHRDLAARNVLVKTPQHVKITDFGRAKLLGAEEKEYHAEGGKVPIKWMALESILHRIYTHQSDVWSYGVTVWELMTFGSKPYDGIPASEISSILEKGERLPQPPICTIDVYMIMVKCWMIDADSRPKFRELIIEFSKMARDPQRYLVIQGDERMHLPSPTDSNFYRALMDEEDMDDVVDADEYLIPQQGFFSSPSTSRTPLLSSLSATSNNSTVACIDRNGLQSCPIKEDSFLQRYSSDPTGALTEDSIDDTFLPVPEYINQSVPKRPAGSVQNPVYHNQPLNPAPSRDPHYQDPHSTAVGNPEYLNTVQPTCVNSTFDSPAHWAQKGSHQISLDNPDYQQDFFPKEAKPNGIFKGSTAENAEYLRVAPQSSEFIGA
Chain of Ephrin type-A receptor 2 (Homo sapiens) (P29317 whole entry): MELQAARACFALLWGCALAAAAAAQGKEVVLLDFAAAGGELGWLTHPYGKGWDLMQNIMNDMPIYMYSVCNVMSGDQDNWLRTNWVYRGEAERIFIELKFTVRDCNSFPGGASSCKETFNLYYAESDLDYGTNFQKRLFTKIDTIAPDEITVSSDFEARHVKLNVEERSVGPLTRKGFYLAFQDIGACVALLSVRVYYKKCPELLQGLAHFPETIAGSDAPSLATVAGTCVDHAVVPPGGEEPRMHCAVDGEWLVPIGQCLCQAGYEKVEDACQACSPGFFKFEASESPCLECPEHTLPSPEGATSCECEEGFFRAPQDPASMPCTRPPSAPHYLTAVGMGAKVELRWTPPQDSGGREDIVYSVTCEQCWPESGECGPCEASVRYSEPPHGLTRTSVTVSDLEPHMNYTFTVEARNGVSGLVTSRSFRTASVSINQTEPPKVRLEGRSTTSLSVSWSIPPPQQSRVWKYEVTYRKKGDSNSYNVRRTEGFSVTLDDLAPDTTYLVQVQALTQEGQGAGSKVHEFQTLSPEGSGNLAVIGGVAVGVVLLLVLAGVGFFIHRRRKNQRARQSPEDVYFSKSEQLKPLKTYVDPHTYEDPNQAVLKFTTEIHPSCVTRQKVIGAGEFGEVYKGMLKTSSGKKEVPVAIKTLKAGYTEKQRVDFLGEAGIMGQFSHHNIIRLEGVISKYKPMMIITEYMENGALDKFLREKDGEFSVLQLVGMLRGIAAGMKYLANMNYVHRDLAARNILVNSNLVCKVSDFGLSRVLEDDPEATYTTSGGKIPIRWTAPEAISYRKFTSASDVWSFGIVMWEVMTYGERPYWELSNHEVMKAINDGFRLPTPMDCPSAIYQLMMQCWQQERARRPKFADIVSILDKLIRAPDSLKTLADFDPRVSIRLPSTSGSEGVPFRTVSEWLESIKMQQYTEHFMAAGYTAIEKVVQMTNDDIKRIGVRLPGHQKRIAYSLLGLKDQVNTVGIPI

In the case of `COc1ccc(-c2cc(-c3c[nH]nc3-c3ccccn3)ccn2)cc1`, the inhibition in assay [1] worked out at 4.53%; in assay [2], 2.1%; in [3] it was 4.71%; in assay [4] it was 2.38%; in [5], 1.07%; in assay [6], 4.5%. The inhibition in assay [7] came to 7.51%; in assay [8], 8.66%; in assay [9], 14.1%; in [10], 7.99%; in assay [11], 10.2%; in assay [12], 4.76%. Besides, the inhibition was found to be 2.2% in [13]; 2.71% in assay [14]; 2.68% in [15]; 2.88% in [16]; 6.13% in assay [17]; 9.37% in assay [18]. For the same compound, the values for the inhibition in assay [19] and in [20] were 10.6% and 3.16%, respectively.

In the case of `CCN(CC)S(=O)(=O)c1ccc(OC)c(Nc2ncc(-c3ccccc3)o2)c1`, the inhibition in assay [1] was 2.04%; in assay [2], 0.39%; in assay [3], -0.47%; in assay [4], 4.36%; in assay [5], 2.14%; in [6], 2.4%. Moreover, the inhibition in assay [7] stood at 2.35%; in [8] it was 9.54%; in assay [9], 13.8%; in [10], 5.55%; in assay [11], 15.1%; in [12], 3.77%. Besides, the inhibition in assay [13] worked out at 0.54%; in [14], 0.17%; in [15] it was 7.93%; in assay [16] it was 0.91%; in assay [17] it was 2.81%; in [18] it was 7.08%. Besides, the figures for the inhibition in [19] and in assay [20] were 6.51% and 0.84%, respectively.

`CCc1nn2ncccc2c1-c1ccnc(NC2CC2)n1`: the inhibition in [1] is 1.56%; in assay [2], -2.33%; in assay [3], 0.76%; in [4], 0.52%; in assay [5], 0.58%; in assay [6] it was 2.4%. The inhibition was 3.87% in assay [7]; 4.8% in assay [8]; 8.02% in assay [9]; -1.23% in assay [10]; 5.11% in assay [11]; 2.18% in assay [12]. Further, the inhibition in [13] turned out to be 3.88%; in assay [14], 1.21%; in assay [15], 3.43%; in assay [16], 3.58%; in assay [17], 5.82%; in assay [18] it was 3.42%. The inhibition is 8.22% in assay [19] and 0.5% in [20].

For the compound `COc1cc(N2CCN(C(C)C)CC2)ccc1Nc1nc(Nc2ccc(F)cc2C(N)=O)c2cc[nH]c2n1`, the inhibition in [1] was 79.5%; in assay [2] it was 56.5%; in assay [3], 90.4%; in [4], 0.87%; in assay [5] it was -0.92%; in [6] it was 1.78%. In addition, the inhibition stood at 1.28% in assay [7]; 4.96% in assay [8]; 6.43% in [9]; 4.59% in assay [10]; 1.15% in [11]; 2.78% in [12]. Also, the inhibition in assay [13] stood at 2.03%; in assay [14], 1.77%; in assay [15], 1.31%; in assay [16] it was 2.4%; in assay [17], 3.8%; in assay [18], 35.2%. For the same compound, the results for the inhibition in [19] and in assay [20] were 76.8% and 62.8%, respectively.
